# Reference: publication PMC7862700, “An all-to-all approach to the identification of sequence-specific readers for epigenetic DNA modifications on cytosine”
# How the values were obtained:
# Assay in all cases: DAPPL (digital affinity profiling via proximity ligation, sequencing); 10 mM Tris-HCl pH 7.5, 50 mM NaCl, 1 mM DTT, 4% glycerol, room temperature, 30 min; GST-TFs on glutathione beads, 16-mer random dsDNA library, 0.1% formaldehyde crosslink after washing; high values mean tight binding
# FLI1 = target: T1, FLI1 (Homo sapiens, UniProt Q01543 1-452); settings: protein: recombinant; tags: N-terminal GST; dsDNA, one strand shown
# T1 sequence: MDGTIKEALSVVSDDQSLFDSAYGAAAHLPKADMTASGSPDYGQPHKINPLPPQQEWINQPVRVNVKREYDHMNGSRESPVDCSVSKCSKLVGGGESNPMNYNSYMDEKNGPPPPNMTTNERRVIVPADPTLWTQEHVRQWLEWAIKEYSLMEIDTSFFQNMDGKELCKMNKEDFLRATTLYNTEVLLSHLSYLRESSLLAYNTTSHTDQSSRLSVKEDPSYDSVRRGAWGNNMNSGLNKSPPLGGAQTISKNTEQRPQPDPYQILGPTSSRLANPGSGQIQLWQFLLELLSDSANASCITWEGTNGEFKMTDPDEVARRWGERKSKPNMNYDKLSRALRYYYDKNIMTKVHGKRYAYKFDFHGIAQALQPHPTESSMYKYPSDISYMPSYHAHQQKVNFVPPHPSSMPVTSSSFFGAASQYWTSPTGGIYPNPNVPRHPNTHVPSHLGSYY
# Procedure, shortened: (§1)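 Human transcription factors carrying a GST fusion were produced in yeast, bound to glutathione beads, tagged with DNA barcodes and pooled together with a tag-only sample. Each pool was held with 200 nmole of a random double-stranded 16-mer DNA library in Tris/NaCl/DTT/glycerol buffer for 30 min at room temperature, then washed, crosslinked in 0.1% formaldehyde, proximity-ligated with BsaI/T4 ligase (1 h, 37 °C), PCR-amplified and sequenced on an Illumina NextSeq500. Binding signal is the read frequency of each hexamer for a given factor divided by its frequency in the tag-only sample.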
# ELK1 = target: T2, ELK1 (Homo sapiens, UniProt P19419 1-428); settings: protein: recombinant; tags: N-terminal GST; dsDNA, one strand shown
# T2 sequence: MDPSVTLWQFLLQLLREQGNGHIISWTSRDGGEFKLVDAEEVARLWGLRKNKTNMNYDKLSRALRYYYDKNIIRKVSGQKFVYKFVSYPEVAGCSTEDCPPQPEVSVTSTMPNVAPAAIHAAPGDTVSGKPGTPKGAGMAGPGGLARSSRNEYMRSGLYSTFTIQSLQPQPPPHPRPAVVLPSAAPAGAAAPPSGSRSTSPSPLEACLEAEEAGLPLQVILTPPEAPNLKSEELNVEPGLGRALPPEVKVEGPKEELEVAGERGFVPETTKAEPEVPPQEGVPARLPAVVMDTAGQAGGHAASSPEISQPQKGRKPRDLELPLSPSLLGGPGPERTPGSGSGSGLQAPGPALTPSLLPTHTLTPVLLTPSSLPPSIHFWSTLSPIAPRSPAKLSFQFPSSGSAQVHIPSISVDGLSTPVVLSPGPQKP
# Procedure, shortened: as §1
# GABPA = target: T3, GABPA (Homo sapiens, UniProt Q06546 1-454); settings: protein: recombinant; tags: N-terminal GST; dsDNA, one strand shown
# T3 sequence: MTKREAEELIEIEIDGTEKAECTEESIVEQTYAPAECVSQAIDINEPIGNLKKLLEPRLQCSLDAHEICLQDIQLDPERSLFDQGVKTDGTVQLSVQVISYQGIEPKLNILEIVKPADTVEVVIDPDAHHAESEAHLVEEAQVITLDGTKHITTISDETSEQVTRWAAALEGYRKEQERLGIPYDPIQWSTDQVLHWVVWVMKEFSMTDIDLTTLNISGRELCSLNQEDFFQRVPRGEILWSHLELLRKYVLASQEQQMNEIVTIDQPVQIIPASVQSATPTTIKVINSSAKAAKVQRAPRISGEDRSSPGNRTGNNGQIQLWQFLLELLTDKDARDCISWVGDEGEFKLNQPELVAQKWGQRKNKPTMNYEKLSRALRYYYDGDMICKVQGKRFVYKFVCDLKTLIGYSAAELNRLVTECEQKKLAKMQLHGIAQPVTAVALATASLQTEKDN
# Procedure, shortened: as §1
# ERG = target: T4, ERG (Homo sapiens, UniProt P11308 1-479); settings: protein: recombinant; tags: N-terminal GST; dsDNA, one strand shown
# T4 sequence: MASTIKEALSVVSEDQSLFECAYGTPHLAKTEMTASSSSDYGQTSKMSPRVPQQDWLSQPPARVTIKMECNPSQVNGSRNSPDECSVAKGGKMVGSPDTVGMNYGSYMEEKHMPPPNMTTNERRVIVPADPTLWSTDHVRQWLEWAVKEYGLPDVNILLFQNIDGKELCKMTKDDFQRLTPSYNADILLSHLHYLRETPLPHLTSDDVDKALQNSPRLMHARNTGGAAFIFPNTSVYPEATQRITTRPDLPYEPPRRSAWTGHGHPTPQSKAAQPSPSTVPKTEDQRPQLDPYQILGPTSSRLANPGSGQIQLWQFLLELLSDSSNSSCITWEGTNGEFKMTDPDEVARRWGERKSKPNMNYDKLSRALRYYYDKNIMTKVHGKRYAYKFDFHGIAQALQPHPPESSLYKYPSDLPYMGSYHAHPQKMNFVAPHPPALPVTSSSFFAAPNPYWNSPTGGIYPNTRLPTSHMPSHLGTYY
# Procedure, shortened: as §1
# ELF1 = ELF1 (Homo sapiens, UniProt P32519 1-619); settings: protein: recombinant; tags: N-terminal GST; dsDNA, one strand shown
# Procedure, shortened: as §1
# EHF = target: T5, EHF (Homo sapiens, UniProt Q9NZC4 1-300); settings: protein: recombinant; tags: N-terminal GST; dsDNA, one strand shown
# T5 sequence: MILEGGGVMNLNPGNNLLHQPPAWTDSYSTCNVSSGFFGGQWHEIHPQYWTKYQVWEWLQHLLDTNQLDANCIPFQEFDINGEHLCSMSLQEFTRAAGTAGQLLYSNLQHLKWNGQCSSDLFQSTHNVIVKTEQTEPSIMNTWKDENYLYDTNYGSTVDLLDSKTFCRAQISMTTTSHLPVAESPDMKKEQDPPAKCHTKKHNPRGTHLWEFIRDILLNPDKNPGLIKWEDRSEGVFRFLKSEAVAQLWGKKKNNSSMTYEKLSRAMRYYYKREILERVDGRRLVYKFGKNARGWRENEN
# Procedure, shortened: as §1
# SPI1 = SPI1 (Homo sapiens, UniProt P17947 1-270); settings: protein: recombinant; tags: N-terminal GST; dsDNA, one strand shown
# Procedure, shortened: as §1
# SPIB = SPIB (Homo sapiens, UniProt Q01892 1-262); settings: protein: recombinant; tags: N-terminal GST; dsDNA, one strand shown
# Procedure, shortened: as §1
# ELK3 = target: T6, ELK3 (Homo sapiens, UniProt P41970 1-407); settings: protein: recombinant; tags: N-terminal GST; dsDNA, one strand shown
# T6 sequence: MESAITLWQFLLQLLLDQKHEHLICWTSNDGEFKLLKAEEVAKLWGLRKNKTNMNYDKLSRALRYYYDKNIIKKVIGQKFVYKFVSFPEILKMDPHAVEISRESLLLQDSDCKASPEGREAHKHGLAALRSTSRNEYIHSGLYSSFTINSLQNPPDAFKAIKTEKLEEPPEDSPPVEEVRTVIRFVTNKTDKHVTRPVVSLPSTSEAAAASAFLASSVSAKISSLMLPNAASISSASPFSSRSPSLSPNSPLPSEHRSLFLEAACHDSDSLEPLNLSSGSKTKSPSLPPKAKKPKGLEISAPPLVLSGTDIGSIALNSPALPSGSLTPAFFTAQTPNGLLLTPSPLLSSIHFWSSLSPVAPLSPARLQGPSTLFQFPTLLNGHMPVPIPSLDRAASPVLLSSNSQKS
# Procedure, shortened: as §1
# FEV = target: T7, FEV (Homo sapiens, UniProt Q99581 1-238); settings: protein: recombinant; tags: N-terminal GST; dsDNA, one strand shown
# T7 sequence: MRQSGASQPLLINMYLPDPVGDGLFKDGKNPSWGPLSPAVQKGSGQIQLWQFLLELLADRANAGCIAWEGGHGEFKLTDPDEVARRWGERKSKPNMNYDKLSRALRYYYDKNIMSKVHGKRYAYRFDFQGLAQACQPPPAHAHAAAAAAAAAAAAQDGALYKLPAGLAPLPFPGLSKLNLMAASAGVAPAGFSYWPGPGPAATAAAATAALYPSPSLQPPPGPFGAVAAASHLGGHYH
# Procedure, shortened: as §1
# ETV5 = ETV5 (Homo sapiens, UniProt P41161 1-510); settings: protein: recombinant; tags: N-terminal GST; dsDNA, one strand shown
# Procedure, shortened: as §1
# HSF1 = HSF1 (Homo sapiens, UniProt Q00613 1-529); settings: protein: recombinant; tags: N-terminal GST; chain copies: 3; dsDNA, one strand shown
# Procedure, shortened: as §1
# SPIC = target: T8, SPIC (Homo sapiens, UniProt Q8N5J4 1-248); settings: protein: recombinant; tags: N-terminal GST; dsDNA, one strand shown
# T8 sequence: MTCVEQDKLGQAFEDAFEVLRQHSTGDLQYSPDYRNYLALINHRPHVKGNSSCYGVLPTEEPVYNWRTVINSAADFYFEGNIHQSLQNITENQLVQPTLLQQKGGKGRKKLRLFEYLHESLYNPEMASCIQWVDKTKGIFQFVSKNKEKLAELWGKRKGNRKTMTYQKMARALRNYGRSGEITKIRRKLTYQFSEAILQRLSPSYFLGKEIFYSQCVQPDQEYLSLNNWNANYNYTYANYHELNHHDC
# Procedure, shortened: as §1
# ELF4 = ELF4 (Homo sapiens, UniProt Q99607 1-663); settings: protein: recombinant; tags: N-terminal GST; dsDNA, one strand shown
# Procedure, shortened: as §1
# ELK4 = target: T9, ELK4 (Homo sapiens, UniProt P28324-2 1-405); settings: protein: recombinant; tags: N-terminal GST; dsDNA, one strand shown
# T9 sequence: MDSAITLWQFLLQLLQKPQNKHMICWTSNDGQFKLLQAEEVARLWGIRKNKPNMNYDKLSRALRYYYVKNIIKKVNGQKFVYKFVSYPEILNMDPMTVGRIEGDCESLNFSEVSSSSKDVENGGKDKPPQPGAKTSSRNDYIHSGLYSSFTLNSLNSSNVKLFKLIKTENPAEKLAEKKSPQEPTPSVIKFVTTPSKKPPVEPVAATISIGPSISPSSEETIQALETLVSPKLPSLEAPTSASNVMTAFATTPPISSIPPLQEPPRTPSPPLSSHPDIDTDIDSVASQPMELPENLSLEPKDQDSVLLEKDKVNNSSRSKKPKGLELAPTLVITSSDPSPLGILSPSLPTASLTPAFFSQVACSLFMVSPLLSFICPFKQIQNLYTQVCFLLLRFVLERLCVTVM
# Procedure, shortened: as §1
# ETV2 = target: T10, ETV2 (Homo sapiens, UniProt O00321 1-342); settings: protein: recombinant; tags: N-terminal GST; dsDNA, one strand shown
# T10 sequence: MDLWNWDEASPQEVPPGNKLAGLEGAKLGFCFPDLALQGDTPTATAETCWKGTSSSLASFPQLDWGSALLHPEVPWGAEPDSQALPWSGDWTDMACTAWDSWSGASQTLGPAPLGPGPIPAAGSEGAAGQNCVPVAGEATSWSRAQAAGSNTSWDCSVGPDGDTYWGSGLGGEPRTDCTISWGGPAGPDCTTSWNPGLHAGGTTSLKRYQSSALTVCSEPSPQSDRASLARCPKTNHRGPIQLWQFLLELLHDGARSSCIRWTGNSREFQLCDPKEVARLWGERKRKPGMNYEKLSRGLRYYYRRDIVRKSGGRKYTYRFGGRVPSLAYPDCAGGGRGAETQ
# Procedure, shortened: as §1
# ELF3 = target: T11, ELF3 (Homo sapiens, UniProt P78545 1-371); settings: protein: recombinant; tags: N-terminal GST; dsDNA, one strand shown
# T11 sequence: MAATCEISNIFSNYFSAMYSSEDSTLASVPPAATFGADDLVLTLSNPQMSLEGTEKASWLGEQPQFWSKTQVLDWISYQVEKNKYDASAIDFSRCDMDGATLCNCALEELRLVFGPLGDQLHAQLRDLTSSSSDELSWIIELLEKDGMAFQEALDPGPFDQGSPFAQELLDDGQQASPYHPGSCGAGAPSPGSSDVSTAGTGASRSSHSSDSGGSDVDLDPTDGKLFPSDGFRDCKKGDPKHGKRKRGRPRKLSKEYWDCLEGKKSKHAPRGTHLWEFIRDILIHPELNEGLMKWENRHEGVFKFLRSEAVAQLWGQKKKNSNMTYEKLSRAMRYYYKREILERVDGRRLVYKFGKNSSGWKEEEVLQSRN
# Procedure, shortened: as §1
# CRX = CRX (Homo sapiens, UniProt O43186 1-299); settings: protein: recombinant; tags: N-terminal GST; dsDNA, one strand shown
# Procedure, shortened: as §1
# ETV1 = ETV1 (Homo sapiens, UniProt P50549 1-477); settings: protein: recombinant; tags: N-terminal GST; dsDNA, one strand shown
# Procedure, shortened: as §1
# Chain of ETV1 (P50549 whole entry): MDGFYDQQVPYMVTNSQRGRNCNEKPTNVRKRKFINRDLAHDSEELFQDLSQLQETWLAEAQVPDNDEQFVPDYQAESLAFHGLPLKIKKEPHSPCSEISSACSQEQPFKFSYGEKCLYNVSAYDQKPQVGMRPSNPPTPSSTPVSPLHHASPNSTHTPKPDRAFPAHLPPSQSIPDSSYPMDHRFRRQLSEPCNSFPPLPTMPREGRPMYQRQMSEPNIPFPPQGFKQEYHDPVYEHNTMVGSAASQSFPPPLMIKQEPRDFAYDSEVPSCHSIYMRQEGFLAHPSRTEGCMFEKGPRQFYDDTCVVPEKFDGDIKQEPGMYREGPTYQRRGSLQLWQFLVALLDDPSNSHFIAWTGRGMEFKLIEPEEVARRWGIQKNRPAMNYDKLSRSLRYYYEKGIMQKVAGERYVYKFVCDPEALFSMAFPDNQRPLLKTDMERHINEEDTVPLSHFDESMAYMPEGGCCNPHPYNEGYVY
# Chain of HSF1 (Q00613 whole entry): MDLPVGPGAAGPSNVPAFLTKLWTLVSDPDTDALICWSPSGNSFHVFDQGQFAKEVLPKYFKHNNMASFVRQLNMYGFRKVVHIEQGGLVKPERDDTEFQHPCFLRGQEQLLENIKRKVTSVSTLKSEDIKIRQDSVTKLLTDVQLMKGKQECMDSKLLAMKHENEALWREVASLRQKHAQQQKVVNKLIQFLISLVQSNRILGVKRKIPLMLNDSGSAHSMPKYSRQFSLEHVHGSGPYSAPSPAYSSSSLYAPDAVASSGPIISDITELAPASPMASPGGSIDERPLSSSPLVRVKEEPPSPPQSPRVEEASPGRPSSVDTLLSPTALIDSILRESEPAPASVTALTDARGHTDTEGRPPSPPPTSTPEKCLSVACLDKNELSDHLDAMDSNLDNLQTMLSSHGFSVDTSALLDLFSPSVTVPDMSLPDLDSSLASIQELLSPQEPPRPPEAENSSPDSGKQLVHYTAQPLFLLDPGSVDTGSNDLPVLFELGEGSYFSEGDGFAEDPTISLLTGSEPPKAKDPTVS
# Chain of CRX (O43186 whole entry): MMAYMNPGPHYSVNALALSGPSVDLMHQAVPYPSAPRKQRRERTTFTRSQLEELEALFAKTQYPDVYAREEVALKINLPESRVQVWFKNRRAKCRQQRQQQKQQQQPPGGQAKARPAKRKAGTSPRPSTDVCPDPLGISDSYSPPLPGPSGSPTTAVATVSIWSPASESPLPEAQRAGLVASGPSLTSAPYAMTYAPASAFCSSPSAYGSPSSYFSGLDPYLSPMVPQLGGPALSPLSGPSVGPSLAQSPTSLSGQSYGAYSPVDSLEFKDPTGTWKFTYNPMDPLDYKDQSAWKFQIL
# Chain of SPIB (Q01892 whole entry): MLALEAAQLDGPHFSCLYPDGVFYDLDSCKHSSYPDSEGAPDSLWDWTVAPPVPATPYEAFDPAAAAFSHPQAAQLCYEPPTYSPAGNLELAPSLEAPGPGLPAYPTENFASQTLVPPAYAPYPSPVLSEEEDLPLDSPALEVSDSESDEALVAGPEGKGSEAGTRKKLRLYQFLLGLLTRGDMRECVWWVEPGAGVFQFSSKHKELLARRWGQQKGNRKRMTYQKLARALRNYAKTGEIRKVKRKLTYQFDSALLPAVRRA
# Chain of ELF1 (P32519 whole entry): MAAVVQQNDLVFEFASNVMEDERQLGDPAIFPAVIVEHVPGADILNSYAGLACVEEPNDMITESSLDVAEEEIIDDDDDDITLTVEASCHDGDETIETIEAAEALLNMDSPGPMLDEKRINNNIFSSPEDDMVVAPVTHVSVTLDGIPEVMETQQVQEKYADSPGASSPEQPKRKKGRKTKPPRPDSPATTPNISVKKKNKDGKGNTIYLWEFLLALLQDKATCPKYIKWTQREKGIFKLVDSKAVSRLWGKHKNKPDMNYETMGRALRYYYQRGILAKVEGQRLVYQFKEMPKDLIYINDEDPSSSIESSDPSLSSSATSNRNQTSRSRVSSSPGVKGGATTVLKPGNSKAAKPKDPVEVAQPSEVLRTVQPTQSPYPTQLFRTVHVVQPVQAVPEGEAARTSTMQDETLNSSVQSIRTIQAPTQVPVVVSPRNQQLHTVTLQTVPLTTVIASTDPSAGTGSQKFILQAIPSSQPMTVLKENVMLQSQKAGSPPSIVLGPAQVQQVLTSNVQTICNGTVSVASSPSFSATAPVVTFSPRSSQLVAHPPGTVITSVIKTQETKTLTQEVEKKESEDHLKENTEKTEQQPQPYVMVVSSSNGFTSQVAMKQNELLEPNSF
# Chain of ELF4 (Q99607 whole entry): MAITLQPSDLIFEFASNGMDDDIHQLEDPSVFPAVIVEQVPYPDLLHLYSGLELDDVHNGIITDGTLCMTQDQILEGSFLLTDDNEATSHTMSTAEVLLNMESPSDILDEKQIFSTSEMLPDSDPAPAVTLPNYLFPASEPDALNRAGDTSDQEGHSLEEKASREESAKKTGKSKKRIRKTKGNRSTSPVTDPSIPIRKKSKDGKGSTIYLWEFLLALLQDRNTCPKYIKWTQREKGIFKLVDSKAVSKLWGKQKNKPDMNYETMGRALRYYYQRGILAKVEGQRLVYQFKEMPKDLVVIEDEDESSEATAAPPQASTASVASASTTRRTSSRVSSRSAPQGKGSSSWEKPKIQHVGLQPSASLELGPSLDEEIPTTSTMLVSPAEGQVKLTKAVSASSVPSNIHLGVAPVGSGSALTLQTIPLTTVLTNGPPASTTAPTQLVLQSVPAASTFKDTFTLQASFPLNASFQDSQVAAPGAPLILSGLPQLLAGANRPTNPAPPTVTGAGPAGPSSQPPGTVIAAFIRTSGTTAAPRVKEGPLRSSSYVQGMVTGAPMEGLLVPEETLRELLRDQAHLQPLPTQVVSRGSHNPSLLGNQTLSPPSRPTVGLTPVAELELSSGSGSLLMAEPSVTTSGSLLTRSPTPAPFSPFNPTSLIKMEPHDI
# Chain of ETV5 (P41161 whole entry): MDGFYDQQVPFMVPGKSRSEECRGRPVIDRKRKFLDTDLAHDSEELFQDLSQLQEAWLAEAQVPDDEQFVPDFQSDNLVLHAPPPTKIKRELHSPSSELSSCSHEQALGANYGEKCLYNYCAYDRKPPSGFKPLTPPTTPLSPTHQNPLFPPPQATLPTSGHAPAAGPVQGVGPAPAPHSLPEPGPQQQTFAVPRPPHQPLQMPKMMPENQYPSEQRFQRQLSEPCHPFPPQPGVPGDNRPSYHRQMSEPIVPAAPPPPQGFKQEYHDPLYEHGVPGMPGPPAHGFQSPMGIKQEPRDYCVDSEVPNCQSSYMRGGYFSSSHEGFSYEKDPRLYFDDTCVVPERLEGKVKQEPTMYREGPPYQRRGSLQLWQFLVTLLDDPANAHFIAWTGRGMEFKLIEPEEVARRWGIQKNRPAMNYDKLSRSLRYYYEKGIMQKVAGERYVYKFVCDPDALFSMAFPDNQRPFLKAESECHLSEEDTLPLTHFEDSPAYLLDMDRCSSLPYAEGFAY
sequence,measurement,setting,value
TCTTGA,binding signal,FLI1,"1.33 fold enrichment (6-mer frequency, TF over GST control)"
same,binding signal,ELK1,"1.31 fold enrichment (6-mer frequency, TF over GST control)"
same,binding signal,GABPA,"1.33 fold enrichment (6-mer frequency, TF over GST control)"
same,binding signal,ERG,"1.24 fold enrichment (6-mer frequency, TF over GST control)"
same,binding signal,ELF1,"1.3 fold enrichment (6-mer frequency, TF over GST control)"
same,binding signal,EHF,"1.35 fold enrichment (6-mer frequency, TF over GST control)"
same,binding signal,SPI1,"1.25 fold enrichment (6-mer frequency, TF over GST control)"
same,binding signal,SPIB,"1.27 fold enrichment (6-mer frequency, TF over GST control)"
same,binding signal,ELK3,"1.29 fold enrichment (6-mer frequency, TF over GST control)"
same,binding signal,FEV,"1.3 fold enrichment (6-mer frequency, TF over GST control)"
same,binding signal,ETV5,"1.14 fold enrichment (6-mer frequency, TF over GST control)"
same,binding signal,HSF1,"1.61 fold enrichment (6-mer frequency, TF over GST control)"
same,binding signal,SPIC,"1.21 fold enrichment (6-mer frequency, TF over GST control)"
same,binding signal,ELF4,"1.33 fold enrichment (6-mer frequency, TF over GST control)"
same,binding signal,ELK4,"1.4 fold enrichment (6-mer frequency, TF over GST control)"
same,binding signal,ETV2,"1.2 fold enrichment (6-mer frequency, TF over GST control)"
same,binding signal,ELF3,"1.19 fold enrichment (6-mer frequency, TF over GST control)"
same,binding signal,CRX,"1.44 fold enrichment (6-mer frequency, TF over GST control)"
same,binding signal,ETV1,"1.17 fold enrichment (6-mer frequency, TF over GST control)"
